This note sets out measurements from PubChem BioAssay (EPA / NIEHS).

As a reminder, the AC50 is the midpoint of the concentration-response curve, whichever way the signal moves.

Activity calls are given as the source filed them. How the source made its calls: active means hit-call score of the fitted dose curve at least 0.9, where 1 is the maximum; inactive means score below 0.9.

Test [1] is described as follows: ATG_GLI_CIS: Attagene CIS-FACTORIAL HepG2 Assay for human Zinc Finger Protein GLI1 (AID 2282945). To be noted: HepG2, Attagene cis-factorial reporter mRNA, GLI element; actives raise or lower the signal. Summed up:
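HepG2 cells transiently transfected with cis-promoter multiplexed reporter units report endogenous transcription factor activity. After 24 h chemical exposure, reporter mRNA was quantified by RT-PCR, 6-FAM labelling, HpaI digestion and capillary electrophoresis, with bidirectional fitting against DMSO.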

The target in test [2] is Bile acid receptor (Homo sapiens) (UniProt Q96RI1). The test can be described thus: ATG_IR1_CIS: Attagene CIS-FACTORIAL HepG2 Assay for human Nuclear Receptor Subfamily 1 Group H Member 4 (NR1H4), IR1 submotif (AID 2282946). The settings on record: IR1 reporter transcription, actives raise or lower the signal. The method in brief: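 Transient MRTU transfection, HepG2; 24 h dosing; RNA → RT-PCR → 6-FAM primer extension → HpaI digest → capillary electrophoresis fluorescence. Gain/loss of signal fitted relative to DMSO.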

Test [3] in a line: ATG_GRE_CIS: Attagene CIS-FACTORIAL HepG2 Assay for human Glucocorticoid Response Elements (GRE) (AID 2282947). To be noted: HepG2 GRE cis-reporter, Attagene multiplex mRNA; actives raise or lower the signal. The method in brief:
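Following 24 h chemical exposure of transiently transfected HepG2 cells, total RNA was reverse-transcribed and reporter cDNA amplified, fluorescently labelled and sized by capillary electrophoresis. Signal gain or loss was fitted relative to DMSO vehicle.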

Test [4] in a line: ATG_ISRE_CIS: Attagene CIS-FACTORIAL HepG2 Assay for human Interferon Regulatory Factor 1 (IRF1) binding to an Interferon-Stimulated Response Element (ISRE) (AID 2282948). To be noted: HepG2 ISRE cis-reporter (Attagene), mRNA transcription readout; actives raise or lower the signal. The method in brief: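 Cell-based cis-reporter assay; HepG2; 24 h exposure; reporter mRNA by RT-PCR plus capillary electrophoresis fluorescence; activity in either direction scored relative to DMSO.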

Test [5] can be described thus: ATG_M_06_CIS: Attagene CIS-FACTORIAL HepG2 Assay for M06 Transcription Factor (Internal Marker) (AID 2282950). The settings on record: HepG2 Attagene CIS-FACTORIAL M06 internal marker reporter; actives raise or lower the signal. The method in brief:
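Steps: transfect HepG2 with multiplexed cis-element reporter constructs; dose chemical 24 h; extract RNA with DNase treatment; reverse-transcribe, PCR-amplify, 6-FAM label, HpaI digest; separate fragments by capillary electrophoresis. Activity fitted both directions versus DMSO.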

Test [6] deals with Hypoxia-inducible factor 1-alpha (Homo sapiens) (UniProt Q16665). The test can be described thus: ATG_HIF1a_CIS: Attagene CIS-FACTORIAL HepG2 Assay for human Hypoxia Inducible Factor 1 (HIF1A) (AID 2282951). The settings on record: HepG2 Attagene cis-factorial HIF1a reporter transcription; actives raise or lower the signal. The method in brief: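 After 24 h chemical exposure of reporter-transfected HepG2 cells, reporter cDNA was PCR-amplified, labelled by 6-FAM primer extension (2 min 95 C, 20 s 68 C, 10 min 72 C), HpaI-cut (2 h, 37 C) and analysed by CE.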

Test [7] addresses Heat shock factor protein 1 (Homo sapiens) (UniProt Q00613). Kind of test: ATG_HSE_CIS: Attagene CIS-FACTORIAL HepG2 Assay for human Heat Shock Transcription Factor 1 (HSE) (AID 2282953). The settings on record: HepG2 HSE cis-reporter, Attagene RNA transcription; actives raise or lower the signal. Summed up:
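Cells were transfected with cis-element-driven reporter constructs, dosed for 24 h, then total RNA was reverse-transcribed and reporter cDNA amplified, FAM-labelled and digested with HpaI. Fragments were resolved by capillary electrophoresis; gain or loss was fitted against DMSO.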

Test [8] can be described thus: ATG_MRE_CIS: Attagene CIS-FACTORIAL HepG2 Assay for human Metal Responsive Element (MRE) (AID 2282954). To be noted: HepG2 MRE cis-reporter transcription, Attagene multiplex; actives raise or lower the signal. The method in brief:
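Step one: transfect HepG2 with cis-regulated reporter units. Step two: dose 24 h. Step three: isolate RNA, RT-PCR, 6-FAM label, HpaI digest, capillary electrophoresis. Fit bidirectionally to DMSO.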

Test [9] concerns the target Hepatocyte nuclear factor 6 (Homo sapiens) (UniProt Q9UBC0). The test can be described thus: ATG_HNF6_CIS: Attagene CIS-FACTORIAL HepG2 Assay for human Hepatocyte Nuclear Factor 6 (HNF6) (AID 2282952). The settings on record: HepG2 Attagene cis-factorial HNF6 reporter transcription; actives raise or lower the signal. Summed up: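 Cells are HepG2 carrying transiently transfected cis-promoter reporter units. Treatment lasts 24 h, after which reporter transcripts are reverse-transcribed, amplified, FAM-labelled and sized by capillary electrophoresis. DMSO serves as baseline.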

Chain of Heat shock factor protein 1 (Homo sapiens) (Q00613 whole entry, looked up, the tested form may be a part): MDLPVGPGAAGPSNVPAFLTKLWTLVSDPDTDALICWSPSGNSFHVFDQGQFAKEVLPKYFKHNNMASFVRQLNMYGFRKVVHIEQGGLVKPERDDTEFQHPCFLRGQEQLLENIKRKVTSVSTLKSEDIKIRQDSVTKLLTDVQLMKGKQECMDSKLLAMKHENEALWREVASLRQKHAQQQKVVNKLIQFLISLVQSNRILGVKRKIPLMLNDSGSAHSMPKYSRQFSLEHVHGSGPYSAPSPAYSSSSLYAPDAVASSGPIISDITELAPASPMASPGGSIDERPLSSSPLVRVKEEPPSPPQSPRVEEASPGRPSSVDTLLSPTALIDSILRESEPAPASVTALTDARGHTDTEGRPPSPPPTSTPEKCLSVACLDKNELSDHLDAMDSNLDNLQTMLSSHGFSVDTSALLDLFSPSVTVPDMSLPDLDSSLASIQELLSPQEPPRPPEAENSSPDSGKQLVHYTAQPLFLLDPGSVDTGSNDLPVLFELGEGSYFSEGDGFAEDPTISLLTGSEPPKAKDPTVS
Chain of Hypoxia-inducible factor 1-alpha (Homo sapiens) (Q16665 whole entry, looked up): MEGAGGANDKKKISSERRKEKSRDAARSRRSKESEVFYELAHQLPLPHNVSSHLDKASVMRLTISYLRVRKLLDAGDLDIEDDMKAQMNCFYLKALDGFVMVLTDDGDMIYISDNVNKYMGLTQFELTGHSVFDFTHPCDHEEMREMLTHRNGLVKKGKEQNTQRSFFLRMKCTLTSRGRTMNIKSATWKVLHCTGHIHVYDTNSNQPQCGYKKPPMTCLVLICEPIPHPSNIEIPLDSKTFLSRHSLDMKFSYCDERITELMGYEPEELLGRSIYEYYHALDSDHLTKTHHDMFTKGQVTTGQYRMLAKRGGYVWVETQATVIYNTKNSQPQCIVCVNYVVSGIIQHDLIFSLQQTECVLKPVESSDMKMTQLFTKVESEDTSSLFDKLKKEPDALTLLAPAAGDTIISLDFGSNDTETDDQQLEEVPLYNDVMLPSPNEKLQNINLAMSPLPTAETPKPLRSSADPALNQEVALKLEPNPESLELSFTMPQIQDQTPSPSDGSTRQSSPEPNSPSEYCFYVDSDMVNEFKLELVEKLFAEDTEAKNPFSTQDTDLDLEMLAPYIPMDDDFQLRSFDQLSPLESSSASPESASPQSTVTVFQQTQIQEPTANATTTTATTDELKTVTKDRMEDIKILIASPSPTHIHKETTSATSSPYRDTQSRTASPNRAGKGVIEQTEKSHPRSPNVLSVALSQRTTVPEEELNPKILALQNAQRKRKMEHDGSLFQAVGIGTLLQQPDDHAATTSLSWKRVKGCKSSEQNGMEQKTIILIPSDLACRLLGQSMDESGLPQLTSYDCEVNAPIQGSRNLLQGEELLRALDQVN
Chain of Hepatocyte nuclear factor 6 (Homo sapiens) (Q9UBC0 whole entry, looked up): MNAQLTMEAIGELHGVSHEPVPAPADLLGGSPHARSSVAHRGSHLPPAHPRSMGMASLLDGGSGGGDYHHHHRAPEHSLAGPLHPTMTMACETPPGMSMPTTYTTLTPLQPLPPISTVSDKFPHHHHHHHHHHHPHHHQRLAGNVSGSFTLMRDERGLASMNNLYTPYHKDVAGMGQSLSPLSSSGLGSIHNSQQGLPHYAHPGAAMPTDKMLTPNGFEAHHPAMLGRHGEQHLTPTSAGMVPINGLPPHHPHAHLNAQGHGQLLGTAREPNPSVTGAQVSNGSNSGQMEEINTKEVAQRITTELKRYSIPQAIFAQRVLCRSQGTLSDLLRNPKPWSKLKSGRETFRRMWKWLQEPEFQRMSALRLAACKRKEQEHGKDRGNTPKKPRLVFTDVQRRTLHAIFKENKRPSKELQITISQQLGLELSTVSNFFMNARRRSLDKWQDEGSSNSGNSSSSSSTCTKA
Chain of Bile acid receptor (Homo sapiens) (Q96RI1 whole entry, looked up): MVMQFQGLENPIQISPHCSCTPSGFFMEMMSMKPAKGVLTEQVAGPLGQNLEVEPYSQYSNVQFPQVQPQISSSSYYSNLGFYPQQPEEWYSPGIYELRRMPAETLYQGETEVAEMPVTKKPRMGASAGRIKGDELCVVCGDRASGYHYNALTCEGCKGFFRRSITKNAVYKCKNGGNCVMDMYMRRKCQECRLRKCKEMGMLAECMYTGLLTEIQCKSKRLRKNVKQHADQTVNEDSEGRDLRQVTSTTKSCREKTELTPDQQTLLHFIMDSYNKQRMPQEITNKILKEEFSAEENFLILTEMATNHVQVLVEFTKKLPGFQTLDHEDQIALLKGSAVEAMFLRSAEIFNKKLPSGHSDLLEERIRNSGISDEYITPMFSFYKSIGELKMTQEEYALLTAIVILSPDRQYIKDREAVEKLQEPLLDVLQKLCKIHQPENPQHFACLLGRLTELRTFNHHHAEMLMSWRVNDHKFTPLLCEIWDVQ

As to `C[C@]12CC[C@H]3C(=CCc4cc(O)ccc43)[C@@H]1CCC2=O`, the compound was classed as inactive in test [1], in [2], in test [3], in [4], in test [5] and in test [6]. For the same compound, the compound was called inactive in test [7] and in test [8].
For `NCC(F)(F)C(F)(F)C(F)(F)C(F)(F)C(F)(F)C(F)(F)C(F)(F)C(F)(F)F`, the call in [1], in [2], in [3], in test [4], in test [5] and in test [6] was inactive. The call in test [9], in test [7] and in test [8] was inactive.
On to `CCCCCCCC/C=C\CCCCCCCC(=O)OCC(O)CO` (stereo unspecified), for which the compound was called inactive in [1], in test [2], in test [3], in test [4], in [5] and in test [7]. For the same compound, the call in test [8] was inactive. Also, the AC50 in test [6] was 100 µM (active).
As for `CC(C)(C)C(=O)C1C(=O)c2ccccc2C1=O`, the compound was called inactive in test [1], in [2], in [3], in test [4], in test [5] and in [9]. The compound was called inactive in [7] and in test [8]. For the same compound, the AC50 in test [6] is 158 µM (active).
Consider `CC(C)OC=O`, for which the compound was called inactive in [1], in [2], in [3], in [4], in test [5] and in test [6]. Besides, the compound was called inactive in test [7] and in [8].
Regarding `CC1=CCC2C(=O)OC(=O)C2C1` (stereo unspecified), the compound was classed as inactive in test [1], in test [2], in test [3], in test [4], in test [5] and in [6]. Also, the outcome in test [9], in [7] and in test [8] was inactive.
With `O=C(F)C1(F)C(F)(F)C(F)(F)C(F)(F)C(F)(F)C1(F)F`, the call in test [1], in test [2], in test [3], in test [4], in test [5] and in [6] was inactive. Further, the compound was called inactive in test [7] and in test [8].
For the compound `CCCCCCCCCCCCCCCCC`, the result in test [1], in test [2], in test [3], in [4], in test [5] and in test [6] was inactive. In addition, the compound was classed as inactive in test [7] and in test [8].
`Cc1cc(C)c(O)c(C(C)(C)C)c1`: the compound was called inactive in [1], in test [2], in test [3], in test [4], in test [5] and in test [6]. The compound was classed as inactive in test [9], in test [7] and in test [8].
Consider `CCN=C1C=CC(=C(c2ccc(N(CC)CC)cc2)c2ccc(N(CC)CC)cc2)c2ccccc21`, for which the AC50 is 5.55 µM (active) in test [1]; 0.911 µM (active) in test [2]; 0.916 µM (active) in [4]; 1.1 µM (active) in test [6]; 1.01 µM (active) in test [7]; 1.03 µM (active) in test [8]. Moreover, the compound was called inactive in test [3], in [5] and in [9].
`CO[Si](CCCOCC1CO1)(OC)OC` (stereo unspecified): the outcome in test [1], in test [2], in [3], in test [4], in [5] and in [6] was inactive. Besides, the result in test [9], in test [7] and in test [8] was inactive.
Regarding `O=C1OC(=O)c2ccc3c4c(ccc1c24)C(=O)OC3=O`, the outcome in test [1], in test [2], in test [3], in test [4], in [5] and in test [6] was inactive. Besides, the compound was classed as inactive in test [9], in test [7] and in test [8].
Turning to `CC(O)C#CC(C)O` (stereo unspecified), the AC50 in [1] was 142 µM (active); in [2], 67.7 µM (active); in test [4], 99.5 µM (active); in [7] it was 78.2 µM (active); in [8], 57.2 µM (active). In addition, the call in test [3], in [5] and in test [6] was inactive.
As to `OCCCc1cccnc1`, the outcome in test [1], in [2], in [3], in test [4], in test [5] and in test [6] was inactive. Also, the compound was called inactive in test [9], in test [7] and in test [8].
As to `FC(F)(F)C(F)(F)C(F)(F)CC1CO1` (stereo unspecified), the call in [1], in test [2], in test [3], in [4], in [5] and in test [6] was inactive. Also, the outcome in test [7] and in [8] was inactive.
For `CC(C)=CCCC(C)O` (stereo unspecified), the outcome in [1], in [2], in test [3], in test [4], in test [5] and in test [6] was inactive. The outcome in [9], in test [7] and in test [8] was inactive.
Regarding `Oc1ccc2c(c1)CCC2`, the outcome in [1], in test [2], in test [3], in test [4], in [5] and in [6] was inactive. In addition, the outcome in test [9], in test [7] and in test [8] was inactive.
`C=C(C)C(=O)OCC(F)(F)C(F)(F)C(F)(F)C(F)F`: the outcome in test [1], in test [2], in test [3], in test [4], in [5] and in test [6] was inactive. The outcome in test [9], in [7] and in test [8] was inactive.
`OC(O)C(F)(F)C(F)(F)F`: the outcome in test [1], in [2], in test [3], in test [5], in test [6] and in [9] was inactive. For the same compound, the result in test [7] and in test [8] was inactive. Moreover, the AC50 in test [4] is 108 µM (active).
Regarding `CCCCCCCCCCCCCC[P+](CCCC)(CCCC)CCCC`, the result in test [1], in [2], in test [3], in test [4], in test [5] and in test [6] was inactive. The compound was called inactive in [9]. In addition, the results for the AC50 in test [7] and in [8] were 0.82 µM (active) and 0.871 µM (active), respectively.
Consider `CCCCOC(=O)C(C)O` (stereo unspecified), for which the call in test [1], in test [2], in [3], in [4], in [5] and in [6] was inactive. Further, the call in [9], in test [7] and in test [8] was inactive.
For `Cc1cc(O)c(C(C)(C)C)cc1C(C)(C)C`, the outcome in test [1], in test [3], in test [5], in [6] and in [7] was inactive. Besides, the AC50 was 2.87 µM (active) in test [2], 17.2 µM (active) in test [4] and 18 µM (active) in test [8].
On to `CC(=O)C=O`, for which the result in [1], in test [2], in test [3], in [4], in [5] and in [6] was inactive. Also, the compound was called inactive in [9], in [7] and in test [8].
For the compound `CCc1cccc(C)c1N(C(=O)C(=O)O)C(C)COC` (stereo unspecified), the outcome in test [1], in [2], in test [3], in [4], in test [5] and in [6] was inactive. The compound was called inactive in test [9], in test [7] and in test [8].
For `OCC1CCCO1` (stereo unspecified), the call in test [1], in test [2], in [3], in test [4], in test [5] and in [6] was inactive. For the same compound, the call in [7] and in [8] was inactive.
Regarding `CCC(Cc1c(I)cc(I)c(N)c1I)C(=O)O` (stereo unspecified), the call in test [1], in [2], in test [3], in test [5], in [6] and in [9] was inactive. In addition, the result in [7] and in test [8] was inactive. In addition, the AC50 in test [4] was 88.5 µM (active).
Take `CCN(CC)c1ccc(C=O)cc1`: the result in [1], in test [2], in [3], in test [4], in test [5] and in test [6] was inactive. The result in test [9], in test [7] and in test [8] was inactive.
For `CCN(CC)c1ccc(C=O)c(O)c1`, the compound was classed as inactive in [1], in test [2], in [3], in [5], in [6] and in test [7]. Further, the AC50 was 75.4 µM (active) in [4] and 52.2 µM (active) in test [8].
For `CCc1ccc(C)nc1`, the compound was classed as inactive in test [1], in test [2], in test [3], in test [4], in test [5] and in test [6]. For the same compound, the call in test [9], in test [7] and in [8] was inactive.
